Assay results taken from PubChem BioAssay (NCATS).
Values joined by “and” are separate entries in the source; they are usually repeats but may differ in a detail not shown here. Equal entries are not always repeated. Inconclusive results are not listed. A call without a number means that no potency is given here. Active and inactive are the calls of the source. Unless noted, the call rests on the fitted dose curve.

Experiments:
[1] = target: Estrogen receptor (Homo sapiens) (UniProt P03372); assay: qHTS assay for small molecule antagonists of estrogen receptor alpha signaling (AID 588513; active means well fitted curve in the direction sought with a large enough effect in the signal ratio, with a control signal flat, not every such curve was filed as active; the % refers to the signal ratio)
Sequence of Estrogen receptor (Homo sapiens) (P03372 whole entry, looked up): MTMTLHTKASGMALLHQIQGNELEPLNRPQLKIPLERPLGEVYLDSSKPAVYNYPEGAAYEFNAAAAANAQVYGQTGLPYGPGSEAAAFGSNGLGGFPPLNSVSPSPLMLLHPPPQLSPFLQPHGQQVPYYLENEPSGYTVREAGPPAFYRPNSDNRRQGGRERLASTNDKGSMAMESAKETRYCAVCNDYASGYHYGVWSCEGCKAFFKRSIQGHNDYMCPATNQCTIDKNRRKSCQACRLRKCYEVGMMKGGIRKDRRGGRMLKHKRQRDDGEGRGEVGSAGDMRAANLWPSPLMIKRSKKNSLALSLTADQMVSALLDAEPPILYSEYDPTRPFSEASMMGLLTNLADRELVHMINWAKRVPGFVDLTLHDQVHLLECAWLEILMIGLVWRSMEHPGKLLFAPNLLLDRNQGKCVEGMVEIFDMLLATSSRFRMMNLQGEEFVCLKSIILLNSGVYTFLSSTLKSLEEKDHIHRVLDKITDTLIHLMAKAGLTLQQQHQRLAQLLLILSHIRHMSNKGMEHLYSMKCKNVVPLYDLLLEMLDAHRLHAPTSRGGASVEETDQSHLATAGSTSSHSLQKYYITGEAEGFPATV
Summary of the method: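 Beta-lactamase reporter, antagonist mode, HEK 293 GripTite cells; 0.5nM E2 stimulus, 18 h, 37 C; CCF4 dye 2 h RT; fluorescence. IC50 and efficacy from Hill fits, normalized to E2 and DMSO.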

[2] = target: Estrogen receptor (Homo sapiens) (UniProt P03372); assay: qHTS assay for small molecule agonists of estrogen receptor alpha signaling (AID 588514); further: nearly all actives have a fitted effect of over 70% in size
Summary of the method: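 Reporter-gene assay. […] controls beta-lactamase in HEK 293 GripTite cells; after 18 hrs with compound, CCF4 substrate is added for 2 hrs and fluorescence is read.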

[3] = target: Androgen receptor (Homo sapiens) (UniProt P10275); assay: qHTS assay for small molecule agonists of androgen receptor signaling (AID 588515; active means well fitted curve in the direction sought with a large enough effect in the signal ratio, with a control signal flat; the % refers to the signal ratio); conditions: AR-UAS-bla HEK293, beta-lactamase ratio, agonist 16 h; stronger effect = higher value
Sequence of Androgen receptor (Homo sapiens) (P10275 whole entry, looked up): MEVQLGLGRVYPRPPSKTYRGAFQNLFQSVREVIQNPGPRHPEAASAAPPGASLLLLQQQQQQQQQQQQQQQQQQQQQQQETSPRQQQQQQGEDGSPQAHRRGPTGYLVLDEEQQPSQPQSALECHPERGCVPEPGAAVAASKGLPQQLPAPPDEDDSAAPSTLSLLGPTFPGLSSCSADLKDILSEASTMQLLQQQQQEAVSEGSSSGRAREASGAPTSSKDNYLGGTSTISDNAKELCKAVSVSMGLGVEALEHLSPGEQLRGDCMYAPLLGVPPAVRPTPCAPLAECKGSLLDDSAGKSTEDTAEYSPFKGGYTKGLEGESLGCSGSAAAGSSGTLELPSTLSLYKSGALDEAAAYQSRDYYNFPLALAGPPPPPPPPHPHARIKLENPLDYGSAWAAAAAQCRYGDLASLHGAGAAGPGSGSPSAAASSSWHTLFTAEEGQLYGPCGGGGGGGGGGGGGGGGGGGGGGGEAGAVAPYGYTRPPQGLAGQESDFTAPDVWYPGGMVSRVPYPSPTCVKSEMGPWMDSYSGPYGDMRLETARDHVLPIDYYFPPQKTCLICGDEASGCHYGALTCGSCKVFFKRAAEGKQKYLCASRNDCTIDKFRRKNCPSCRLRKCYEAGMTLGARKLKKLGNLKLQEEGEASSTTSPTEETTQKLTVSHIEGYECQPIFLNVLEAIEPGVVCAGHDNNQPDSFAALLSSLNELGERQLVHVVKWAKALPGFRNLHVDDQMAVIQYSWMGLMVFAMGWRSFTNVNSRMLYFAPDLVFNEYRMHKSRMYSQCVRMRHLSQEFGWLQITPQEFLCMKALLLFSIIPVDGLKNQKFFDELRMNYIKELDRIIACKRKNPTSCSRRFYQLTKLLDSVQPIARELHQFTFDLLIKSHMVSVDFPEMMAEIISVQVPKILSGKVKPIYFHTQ
Summary of the method: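 EC50 and efficacy came from Hill fits of titrations (up to 92 uM) normalized to 30 nM R1881 as 100% and DMSO as 0%. Compound exposure was 16 h at 37 C on AR-UAS-bla HEK293 cells, with a 405/460/530 nm CCF4 fluorescence read.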

[4] = target: Androgen receptor (Homo sapiens) (UniProt P10275); assay: qHTS assay for small molecule antagonists of androgen receptor signaling (AID 588516; active means well fitted curve in the direction sought with a large enough effect in the signal ratio, with a control signal flat, not every such curve was filed as active; the % refers to the signal ratio)
Summary of the method: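 HEK293 AR-UAS-bla cells, 10% dialyzed FBS medium; cpd titration + R1881 10 nM final, 16 h 37 C; CCF4 2 h RT; FRET ratio; IC50/efficacy via Hill fit.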

[5] = target: Bile acid receptor (Homo sapiens) (UniProt Q96RI1); assay: qHTS assay for small molecule antagonists of farnesoid X receptor signaling (AID 588526)
Sequence of Bile acid receptor (Homo sapiens) (Q96RI1 whole entry, looked up): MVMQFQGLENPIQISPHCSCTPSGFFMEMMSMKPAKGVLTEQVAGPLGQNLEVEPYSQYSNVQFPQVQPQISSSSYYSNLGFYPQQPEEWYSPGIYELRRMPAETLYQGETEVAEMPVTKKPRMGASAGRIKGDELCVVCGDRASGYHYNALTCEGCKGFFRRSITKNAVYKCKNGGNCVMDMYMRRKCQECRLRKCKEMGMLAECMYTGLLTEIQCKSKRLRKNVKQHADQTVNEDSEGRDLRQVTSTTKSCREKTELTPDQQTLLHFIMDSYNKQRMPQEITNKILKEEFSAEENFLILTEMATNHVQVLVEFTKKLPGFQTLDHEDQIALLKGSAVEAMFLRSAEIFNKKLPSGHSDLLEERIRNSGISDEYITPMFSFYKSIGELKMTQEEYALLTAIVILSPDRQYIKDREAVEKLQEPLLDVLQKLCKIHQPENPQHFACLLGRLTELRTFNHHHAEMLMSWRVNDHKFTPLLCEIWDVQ
Summary of the method: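 Beta-lactamase reporter antagonist mode: HEK293T FXR-UAS-bla cells, titrated compound, CDCA stimulation, 16 h 37 C, CCF4 dye 2 h RT. Data normalized to CDCA 50 uM and DMSO; Hill-fit IC50.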

[6] = target: Bile acid receptor (Homo sapiens) (UniProt Q96RI1); assay: qHTS assay for small molecule agonists of farnesoid X receptor signaling (AID 588527); conditions: HEK293T FXR-UAS-bla, beta-lactamase ratio, 16 h; activation: stronger effect = higher value; further: series mostly up to about 77 µM
Summary of the method: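 Read-out: beta-lactamase reporter fluorescence with CCF4 substrate in GeneBLAzer FXR-UAS-bla HEK293T cells, after 16 h compound exposure at 37 C. Response scaled between DMSO basal (0%) and chenodeoxycholic acid at 100 uM (100%).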

[7] = target: Glucocorticoid receptor (Homo sapiens) (UniProt P04150); assay: qHTS assay for small molecule agonists of glucocorticoid receptor signaling (AID 588532; active means well fitted curve in the direction sought with a large enough effect in the signal ratio, with a control signal flat; the % refers to the signal ratio); conditions: HeLa MMTV-bla, beta-lactamase ratio, agonist, 18 h; activation: stronger effect = higher value, percent of dexamethasone control, DMSO zero
Summary of the method: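 Quantitative HTS using CellSensor MMTV-bla HeLa cells in charcoal/dextran-treated serum; compounds tested up to 92 uM. After 18 h at 37 C, CCF4 dye reported reporter induction.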

[8] = target: Glucocorticoid receptor (Homo sapiens) (UniProt P04150); assay: qHTS assay for small molecule antagonists of glucocorticoid receptor signaling (AID 588533; active means well fitted inhibition curve with a large enough effect in the signal ratio, with a control signal flat, not every such curve was filed as active; the % refers to the signal ratio;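 further: cells stimulated with 2 nM dexamethasone as agonist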)
Summary of the method: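 Antagonist-mode qHTS: compound titrations added to GRE-bla HeLa cells, then dexamethasone 2 nM final; 18 h, 37 C. CCF4 FRET fluorescence normalized to dexamethasone and DMSO; IC50 from Hill fit.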

[9] = target: Peroxisome proliferator-activated receptor delta (Homo sapiens) (UniProt Q03181); assay: qHTS assay for small molecule agonists of peroxisome proliferator-activated receptor delta signaling (AID 588534)
Sequence of Peroxisome proliferator-activated receptor delta (Homo sapiens) (Q03181 whole entry, looked up): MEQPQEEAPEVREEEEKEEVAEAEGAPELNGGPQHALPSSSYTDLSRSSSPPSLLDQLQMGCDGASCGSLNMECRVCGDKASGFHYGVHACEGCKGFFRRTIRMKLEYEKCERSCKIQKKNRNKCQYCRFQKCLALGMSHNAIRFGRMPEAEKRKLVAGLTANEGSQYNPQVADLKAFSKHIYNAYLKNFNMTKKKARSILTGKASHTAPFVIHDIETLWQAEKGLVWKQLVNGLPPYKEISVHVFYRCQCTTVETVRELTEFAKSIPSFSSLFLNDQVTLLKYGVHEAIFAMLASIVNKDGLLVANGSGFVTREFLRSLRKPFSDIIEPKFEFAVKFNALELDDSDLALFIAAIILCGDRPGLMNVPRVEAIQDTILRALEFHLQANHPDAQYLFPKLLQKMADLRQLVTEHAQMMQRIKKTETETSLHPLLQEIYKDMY
Summary of the method: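 Reporter cells were plated and held 5 hrs at 37 C before compounds were added. After 18 hrs at 37 C, CCF4 dye was loaded for 2 hrs at RT and fluorescence measured.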

[10] = qHTS assay for small molecule antagonists of peroxisome proliferator-activated receptor delta signaling (AID 588535; active means well fitted inhibition curve with a large enough effect in the signal ratio, with a control signal flat, not every such curve was filed as active; the % refers to the signal ratio;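 on max response: cells co-treated with a PPAR-delta agonist as stimulator during compound exposure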); conditions: HEK293T PPARd-UAS-bla, beta-lactamase FRET ratio, 18 h; 460 nm channel
Summary of the method: (§1)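 Cell-based beta-lactamase assay in antagonist mode: 4000 HEK293T PPAR-delta-UAS-bla cells per well, 5 hr preincubation then 18 hr compound incubation at 37 C. IC50 obtained by Hill equation fitting.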

[11] = target: Peroxisome proliferator-activated receptor delta (Homo sapiens) (UniProt Q03181); assay: as above
Summary of the method: as §1

[12] = target: Peroxisome proliferator-activated receptor gamma (Homo sapiens) (UniProt P37231); assay: qHTS assay for small molecule agonists of peroxisome proliferator-activated receptor gamma signaling (AID 588536; active means well fitted curve in the direction sought with a large enough effect in the signal ratio, with a control signal flat, not every such curve was filed as active; the % refers to the signal ratio)
Sequence of Peroxisome proliferator-activated receptor gamma (Homo sapiens) (P37231 whole entry, looked up): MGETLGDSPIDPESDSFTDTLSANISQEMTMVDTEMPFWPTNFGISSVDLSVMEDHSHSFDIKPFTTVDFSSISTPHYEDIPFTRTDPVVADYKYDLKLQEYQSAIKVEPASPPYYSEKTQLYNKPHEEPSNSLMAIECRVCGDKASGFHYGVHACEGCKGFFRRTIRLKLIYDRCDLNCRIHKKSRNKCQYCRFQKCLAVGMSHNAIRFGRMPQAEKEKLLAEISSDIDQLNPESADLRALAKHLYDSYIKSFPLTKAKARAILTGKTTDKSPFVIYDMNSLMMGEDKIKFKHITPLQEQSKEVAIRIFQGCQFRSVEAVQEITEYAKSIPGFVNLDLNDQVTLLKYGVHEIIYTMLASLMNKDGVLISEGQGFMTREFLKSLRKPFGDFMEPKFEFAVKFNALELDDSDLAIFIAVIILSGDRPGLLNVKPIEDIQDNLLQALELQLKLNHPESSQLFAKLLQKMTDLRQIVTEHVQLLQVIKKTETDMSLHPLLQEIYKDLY
Summary of the method: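 Test agents, titrated, stimulated HEK293 UAS-bla cells overnight (16 h, 37 C). Substrate CCF4 was then added for two hours at room temperature before fluorescence reading.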

[13] = target: Peroxisome proliferator-activated receptor gamma (Homo sapiens) (UniProt P37231); assay: qHTS assay for small molecule antagonists of peroxisome proliferator-activated receptor gamma signaling (AID 588537; active means well fitted inhibition curve with a large enough effect in the signal ratio, with a control signal flat, not every such curve was filed as active; the % refers to the signal ratio;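 further: reporter cells co-stimulated with 50 nM rosiglitazone agonist during compound treatment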)
Summary of the method: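 Inhibitors of agonist-stimulated UAS-bla reporter activity were sought in HEK293 cells; rosiglitazone (50 nM) defined full signal and DMSO baseline. Curves fitted to Hill model gave IC50 and efficacy.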

[14] = target: Vitamin D3 receptor (Homo sapiens) (UniProt P11473); assay: qHTS assay for small molecule agonists of vitamin D receptor signaling (AID 588543)
Sequence of Vitamin D3 receptor (Homo sapiens) (P11473 whole entry, looked up): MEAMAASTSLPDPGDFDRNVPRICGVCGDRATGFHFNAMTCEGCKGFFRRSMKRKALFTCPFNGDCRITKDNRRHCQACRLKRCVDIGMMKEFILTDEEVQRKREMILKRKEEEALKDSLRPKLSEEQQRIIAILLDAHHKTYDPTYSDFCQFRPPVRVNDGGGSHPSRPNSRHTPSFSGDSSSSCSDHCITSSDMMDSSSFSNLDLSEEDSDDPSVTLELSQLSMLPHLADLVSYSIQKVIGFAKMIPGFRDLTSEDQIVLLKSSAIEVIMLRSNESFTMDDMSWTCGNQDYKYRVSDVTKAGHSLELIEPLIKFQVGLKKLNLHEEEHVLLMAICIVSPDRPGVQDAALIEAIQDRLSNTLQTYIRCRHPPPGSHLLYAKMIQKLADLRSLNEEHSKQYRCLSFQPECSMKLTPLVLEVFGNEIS
Summary of the method: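 β-lactamase reporter, VDR-UAS-bla HEK293T, agonist mode. Cells plated 5 h at 37 °C, compound titration 16 h at 37 °C, CCF4 dye 2 h RT, ratio 460/530 nm. Hill fit → EC50, efficacy vs 50 nM 1α,25-(OH)2D3.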

[15] = qHTS assay for small molecule agonists of retinoid X receptor alpha signaling (AID 588544); conditions: HEK293T RXRa-UAS-bla, beta-lactamase reporter, 18 h; 530 nm emission
[16] = target: Retinoic acid receptor RXR-alpha (Homo sapiens) (UniProt P19793); assay: as above
Sequence of Retinoic acid receptor RXR-alpha (Homo sapiens) (P19793 whole entry, looked up): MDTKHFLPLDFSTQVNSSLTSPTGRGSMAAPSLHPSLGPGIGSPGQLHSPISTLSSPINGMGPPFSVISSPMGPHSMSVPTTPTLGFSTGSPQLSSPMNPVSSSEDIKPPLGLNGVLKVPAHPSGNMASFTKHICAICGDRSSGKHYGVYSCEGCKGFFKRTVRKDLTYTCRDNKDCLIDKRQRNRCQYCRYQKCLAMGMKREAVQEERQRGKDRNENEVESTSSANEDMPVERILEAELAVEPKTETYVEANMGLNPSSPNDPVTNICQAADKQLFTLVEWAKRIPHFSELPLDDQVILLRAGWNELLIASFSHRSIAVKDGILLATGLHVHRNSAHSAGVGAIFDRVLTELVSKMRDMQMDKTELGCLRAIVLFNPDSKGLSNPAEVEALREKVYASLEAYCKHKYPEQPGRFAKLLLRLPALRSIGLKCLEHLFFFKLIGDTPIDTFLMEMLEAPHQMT

[17] = target: Thyroid hormone receptor beta (Homo sapiens) (UniProt P10828); assay: qHTS assay for small molecule agonists of thyroid hormone receptor beta signaling (AID 588545)
Sequence of Thyroid hormone receptor beta (Homo sapiens) (P10828 whole entry, looked up): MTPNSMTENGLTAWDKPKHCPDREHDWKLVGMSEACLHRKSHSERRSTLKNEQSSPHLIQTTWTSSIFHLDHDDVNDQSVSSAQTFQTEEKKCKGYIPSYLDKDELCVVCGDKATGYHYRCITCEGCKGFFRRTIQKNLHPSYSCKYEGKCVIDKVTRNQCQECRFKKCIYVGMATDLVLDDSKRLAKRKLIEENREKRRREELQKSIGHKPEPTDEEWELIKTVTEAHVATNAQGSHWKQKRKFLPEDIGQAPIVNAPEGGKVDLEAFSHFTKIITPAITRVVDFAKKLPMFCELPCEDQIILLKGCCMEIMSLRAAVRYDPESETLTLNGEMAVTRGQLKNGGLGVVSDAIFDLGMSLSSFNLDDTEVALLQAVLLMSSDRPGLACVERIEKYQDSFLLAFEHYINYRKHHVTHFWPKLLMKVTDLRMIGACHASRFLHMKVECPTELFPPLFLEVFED
Summary of the method: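 Agonist activity was read as beta-lactamase CCF4 fluorescence (405 ex, 460/530 em), scaled between DMSO (0%) and 10 nM T3 (100%), then Hill-fitted for EC50 and efficacy. HEK 293 TR-UAS-bla cells in 2% charcoal/dextran FBS medium were exposed 18 h at 37 C.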

[18] = qHTS assay for small molecule antagonists of retinoid X receptor alpha signaling (AID 588546; active means well fitted inhibition curve with a large enough effect in the signal ratio, with a control signal flat, not every such curve was filed as active; the % refers to the signal ratio;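 further: cells stimulated with 9-cis-retinoic acid as agonist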); conditions: HEK293T RXRa-UAS-bla, beta-lactamase ratio, antagonist mode; measured here: W530 green channel, cytotoxicity proxy
Summary of the method: (§2)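 Beta-lactamase reporter inhibition, read as CCF4 fluorescence ratio (ex 405, em 460/530 nm) after 2 h at RT. HEK293T UAS-bla cells, 2500/well, were stimulated with 9-cis-RA at 500 or 100 nM final alongside test compound for 18 h at 37 C.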

[19] = target: Retinoic acid receptor RXR-alpha (Homo sapiens) (UniProt P19793); assay: as above; conditions: HEK293T RXRa-UAS-bla, beta-lactamase ratio, antagonist mode
Summary of the method: as §2

[20] = target: Thyroid hormone receptor beta (Homo sapiens) (UniProt P10828); assay: qHTS assay for small molecule antagonists of thyroid hormone receptor beta signaling (AID 588547; active means well fitted inhibition curve with a large enough effect in the signal ratio, with a control signal flat, not every such curve was filed as active; the % refers to the signal ratio;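 further: cells stimulated with 0.4 nM T3 agonist during compound exposure; series mostly up to about 77 µM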); conditions: TR-UAS-bla HEK293, beta-lactamase ratio, antagonist mode, 18 h
Summary of the method: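 Inhibition of T3-driven (0.4nM final) beta-lactamase reporter activity was measured over 0.59 nM to 92 uM compound after 18 h at 37 C. The cells were GripTite HEK293 TR-UAS-bla in charcoal/dextran-stripped serum, with CCF4 ratio read-out and IC50 from Hill fits.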

[21] = qHTS assay for small molecule activators of the p53 signaling pathway (AID 651743; active means well fitted activation curve with a large enough effect in the signal ratio, not every such curve was filed as active; the % refers to the signal ratio; further: series mostly up to about 92 µM); conditions: HCT-116 p53RE-bla, beta-lactamase FRET ratio, 16 h; activation: stronger effect = higher value
Summary of the method: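 Screen for p53 pathway agonists uses stably transfected p53RE-bla HCT-116 cells, 4,000 per well, treated 16 h at 37 C with compounds in DMSO.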

[22] = qHTS assay for small molecule activators of the nuclear factor-kappa B (NF-kB) signaling pathway (AID 651749; active means well fitted activation curve with a large enough effect in the signal ratio; the % refers to the signal ratio; further: series mostly up to about 77 µM); conditions: NF-kB-bla ME-180 cells, beta-lactamase FRET ratio, 16 h; activation: stronger effect = higher value
Summary of the method: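 Stably transfected ME-180 line; NF-kB response element upstream of beta-lactamase. Treatment: compound or DMSO, 16 hr. Detection: fluorescent FRET substrate.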

[23] = qHTS assay for small molecule agonists of the antioxidant response element (ARE) signaling pathway measured by Nrf2-dependant transcriptional activity (AID 720636; active means well fitted curve in the direction sought with a large enough effect in the repeat runs; an effect the other way counts as inactive or inconclusive)
Summary of the method: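 ARE-luc HepG2 cells carrying an Nrf2-responsive luciferase reporter, in medium with 1% dialyzed FBS, exposed to compound for 16 hr at 37 C, 5% CO2. Luminescence read 30 min after ONE-Glo addition.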

[24] = qHTS assay for small molecule agonists of the antioxidant response element (ARE) signaling pathway measured by Nrf2-dependant transcriptional activity - cell viability counter screen (AID 720653; active means well fitted curve in the direction sought with a large enough effect in the repeat runs; an effect the other way counts as inactive or inconclusive); conditions: ARE-bla HepG2 viability, CellTiter-Glo ATP luminescence, 16 h; max response: stronger effect = lower value
Summary of the method: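 Cytotoxicity counter screen: intracellular ATP quantified by CellTiter-Glo luminescence in the same ARE-bla HepG2 plates, after 16 h compound exposure and a 2 h beta-lactamase substrate step.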

[25] = qHTS assay for cell viability of HEK293 cells (AID 743288; active means well fitted curve in the direction sought with a large enough effect; an effect the other way counts as inactive or inconclusive; further: nearly all actives have a fitted effect of over 50% in size); conditions: ATP luminescence (CellTiter-Glo), 18 h; max response: stronger effect = lower value
Summary of the method: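 Environmental chemicals tested in qHTS format against parental HEK293 cells; 18 h treatment, 37 C; read-out ATP luminescence (CellTiter-Glo), 30 min RT development.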

[26] = qHTS assay for cell viability of the p53RE-bla HCT-116 cell line (AID 743292; active means well fitted curve in the direction sought with a large enough effect; an effect the other way counts as inactive or inconclusive; further: nearly all actives have a fitted effect of over 55% in size)
Summary of the method: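 CellSensor p53RE-bla HCT-116 cells (4,000/well) pre-incubated 5 h at 37 C, then exposed to compounds in DMSO for 16 h at 37 C. Viability read as ATP content by CellTiter-Glo luminescence after 30 min at room temperature.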

[27] = qHTS assay for small molecule agonists of the antioxidant response element (ARE) signaling pathway (AID 651741; active means well fitted activation curve with a large enough effect in the signal ratio; the % refers to the signal ratio)
Summary of the method: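 Seeding 2,000 ARE-bla HepG2 cells per well preceded a 5 h incubation at 37 C/5% CO2 and a 16 h compound exposure at 37 C. Beta-lactamase reporter activity was then quantified by fluorescence after 2 h with LiveBLAzer B/G FRET substrate.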

[28] = qHTS assay for environmental chemicals that activate the Aryl hydrocarbon Receptor (AhR) signaling pathway (AID 651777; active means well fitted curve in the direction sought with a large enough effect; an effect the other way counts as inactive or inconclusive; further: nearly all actives have a fitted effect of over 15% in size); conditions: 1A2-DRE human hepatoma cells, luciferase, 24 h; activation: stronger effect = higher value
Summary of the method: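 Human hepatoma 1A2-DRE cells stably carrying a DRE/CYP1A2 promoter–luciferase reporter, 1,200 cells/well, exposed to compound 24 hr at 37 C. Luciferase read by One-Glo luminescence after 30 min at room temperature; increased signal marks AhR activation.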

[29] = target: Peroxisome proliferator-activated receptor alpha (Homo sapiens) (UniProt Q07869); assay: qHTS assay for small molecule agonists of the peroxisome proliferator-activated receptor alpha (PPARalpha) signaling pathway (AID 651778; active means well fitted curve in the direction sought with a large enough effect; an effect the other way counts as inactive or inconclusive); conditions: PathHunter PPARalpha complementation, chemiluminescence, 6 h; max response: stronger effect = higher value
Sequence of Peroxisome proliferator-activated receptor alpha (Homo sapiens) (Q07869 whole entry, looked up): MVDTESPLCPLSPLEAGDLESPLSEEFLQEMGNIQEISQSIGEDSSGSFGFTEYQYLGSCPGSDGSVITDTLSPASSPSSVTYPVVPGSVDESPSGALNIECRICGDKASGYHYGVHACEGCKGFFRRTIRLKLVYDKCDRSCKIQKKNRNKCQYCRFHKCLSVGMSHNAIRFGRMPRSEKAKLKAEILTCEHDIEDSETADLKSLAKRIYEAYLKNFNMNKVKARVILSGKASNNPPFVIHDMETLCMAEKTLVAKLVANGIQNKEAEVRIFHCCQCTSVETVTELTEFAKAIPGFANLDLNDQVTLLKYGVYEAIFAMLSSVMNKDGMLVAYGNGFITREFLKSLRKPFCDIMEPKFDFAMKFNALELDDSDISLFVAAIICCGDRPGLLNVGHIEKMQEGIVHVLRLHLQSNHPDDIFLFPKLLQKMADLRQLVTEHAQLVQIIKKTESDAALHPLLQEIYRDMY
Summary of the method: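 Chemiluminescence from complemented enzyme reported PPARalpha activation in cells after 6 hr of compound treatment at 37 C. The detection reagent was incubated for 60 min at room temperature, and compounds were scored as agonists.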

[30] = target: Nuclear receptor subfamily 1 group I member 2 (Rattus norvegicus) (UniProt Q9R1A7); assay: qHTS assay for small molecule activators of the rat pregnane X receptor (rPXR) signaling pathway (AID 651751; call rule not given here); conditions: rPXR reporter cells, luciferase (One-Glo), 24 h

Question: With `CCCC1COC(Cn2cncn2)(c2ccc(Cl)cc2Cl)O1` (stereo unspecified) as the compound, how does the Potency [1] read?
Answer: inactive

Question: What about the Potency [2] of the same compound?
Answer: inactive

Question: And the activation [3]?
Answer: -7.53% (inactive) and -11.8% (inactive)

Question: What about the Potency [4] of the same compound?
Answer: inactive

Question: And the Potency [5]?
Answer: inactive

Question: And the activation [6]?
Answer: 0.69% (inactive)

Question: And the activation [7]?
Answer: 4.96% (inactive) and -1.29% (inactive)

Question: And the Potency [8]?
Answer: inactive

Question: And the outcome [9]?
Answer: inactive

Question: What about the max response [10] of the same compound?
Answer: 10.7%

Question: What about the Potency [11] of the same compound?
Answer: inactive

Question: What about the Potency [12] of the same compound?
Answer: inactive

Question: What about the Potency [13] of the same compound?
Answer: inactive

Question: What about the outcome [14] of the same compound?
Answer: inactive

Question: What about the max response [15] of the same compound?
Answer: 1.7%

Question: What about the Potency [16] of the same compound?
Answer: inactive

Question: What about the Potency [17] of the same compound?
Answer: inactive

Question: And the max response [18]?
Answer: 5.44%

Question: What about the max response [19] of the same compound?
Answer: 2.1% (inactive)

Question: And the activity change % (negative = inhibition) [20]?
Answer: 12.9% (inactive) and 0.314% (inactive)

Question: What about the activation [21] of the same compound?
Answer: -6.14% (inactive)

Question: What about the activation [22] of the same compound?
Answer: -0.905% (inactive) and -2.64% (inactive)

Question: What about the Potency [23] of the same compound?
Answer: inactive

Question: And the max response [24]?
Answer: -18.4% (inactive) and -18.3% (inactive)

Question: What about the max response [25] of the same compound?
Answer: -21.6% (inactive) and -21.9% (inactive)

Question: And the Potency [26]?
Answer: inactive

Question: What does the source list for `Cc1cnc(C2=NC(C)(C(C)C)C(=O)N2)c(C(=O)O)c1` (stereo unspecified)?
Answer: Potency [1]: inactive; Potency [2]: inactive; activation [3]: -8.96% (inactive) and 2.01% (inactive); Potency [4]: inactive; activation [7]: 0.844% (inactive) and 5.59% (inactive); outcome [9]: inactive; max response [10]: -1.47%; Potency [11]: inactive; Potency [12]: inactive; Potency [13]: inactive; outcome [14]: inactive; max response [15]: -18.8% and -4.8%; Potency [16]: inactive; Potency [17]: inactive; max response [18]: 8.17%; max response [19]: 9.76% (inactive); Potency [27]: inactive; activation [21]: 0.249% (inactive) and -2.82% (inactive); activation [28]: 1.97% (inactive) and -3.27% (inactive); max response [29]: -1.29% (inactive) and -1.68% (inactive); Potency [23]: inactive; max response [24]: -15.3% (inactive) and 23.5% (inactive); max response [25]: -9.43% (inactive) and 4.33% (inactive); Potency [26]: inactive; max response [30]: 5.11% (inactive) and -5.71% (inactive)
